{"source": "PubChem BioAssay", "note": "Results with a measured potency or affinity are listed apart. The source made the active and inactive calls. No cut-off is given here; in the data, nearly all actives have IC50 up to about 0.98 µM."}
{"target": "Calcium-dependent protein kinase 1 (Plasmodium falciparum (isolate 3D7)) (UniProt P62344)", "sequence (P62344 whole entry, looked up)": "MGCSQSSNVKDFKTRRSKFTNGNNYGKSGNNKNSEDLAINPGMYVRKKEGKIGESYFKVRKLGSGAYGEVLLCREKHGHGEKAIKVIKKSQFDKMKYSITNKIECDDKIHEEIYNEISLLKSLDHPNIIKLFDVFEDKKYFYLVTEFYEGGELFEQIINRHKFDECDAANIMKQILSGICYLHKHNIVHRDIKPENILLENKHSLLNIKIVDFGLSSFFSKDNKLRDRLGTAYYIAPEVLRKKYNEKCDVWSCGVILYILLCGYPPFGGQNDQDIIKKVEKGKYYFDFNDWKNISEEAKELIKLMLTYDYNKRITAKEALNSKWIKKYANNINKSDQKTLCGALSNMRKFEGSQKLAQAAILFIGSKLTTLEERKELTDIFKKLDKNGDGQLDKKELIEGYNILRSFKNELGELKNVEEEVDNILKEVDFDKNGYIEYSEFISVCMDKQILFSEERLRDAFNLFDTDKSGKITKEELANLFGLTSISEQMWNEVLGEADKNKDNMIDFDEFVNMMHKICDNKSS", "assay": "PfCDPK1 kinase inhibitors, biochemical, TCAMS library (AID 1159585);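 note: inhibitors leave more ATP so luminescence rises with inhibition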", "conditions": "recombinant PfCDPK1, Kinase-Glo ATP depletion luminescence"}
{"compound": "Cc1cc(F)ccc1N(c1nc(-c2cc(Cl)ccc2Cl)cs1)C1CCNC1", "note": "(centres undefined)", "outcome": "inactive"}
{"compound": "CCc1nc2nc(C)cc(Nc3ccc(F)c(Cl)c3)n2n1", "outcome": "inactive"}
{"compound": "CN(C)CCNC(=O)c1cc2c(-c3ccc(Cl)cc3)nn(C)c2s1", "outcome": "inactive"}
{"compound": "CC(=O)c1sc(NC(=O)Nc2ccc(C)cc2C)nc1C", "outcome": "inactive"}
{"compound": "CCC(=O)NC(c1ccco1)c1cc(Cl)c2cccnc2c1O", "note": "(centres undefined)", "outcome": "inactive"}
{"compound": "CCNc1cc(C)nc(Nc2ccc(NC(=O)c3ccccc3Br)cc2)n1", "outcome": "inactive"}
{"compound": "CCN(CCS(C)(=O)=O)Cc1ccc(-c2ccc3ncnc(Nc4ccc(OCc5cccc(F)c5)c(Cl)c4)c3c2)o1", "outcome": "inactive"}
{"compound": "Cc1cccc(C)c1N1CCN(C2CCC(NC(=O)/C=C/c3ccccc3)CC2)CC1", "note": "(centres undefined)", "outcome": "inactive"}
{"compound": "COc1cc2c(cc1C(F)(F)F)N(C(=O)Nc1cc(Br)cc(-c3cccnc3)c1)CC2", "outcome": "inactive"}
{"compound": "CCOc1cc(Br)c(C(C)NC(=O)c2ccccc2)cc1OCC", "note": "(centres undefined)", "outcome": "inactive"}
{"compound": "Cc1cnccc1/C=C/c1cccc(OCCCN2CCc3ccc(S(C)(=O)=O)cc3CC2)c1", "outcome": "inactive"}
{"compound": "Cn1nc(-c2cccc(CNC3CCc4ccccc43)c2)c2cnc(NC3CCCC3)nc21", "note": "(centres undefined)", "outcome": "inactive"}
{"compound": "O=C(N[C@@H](Cc1ccccc1)C(=O)NC1CCCCCC1)c1ccc(O)c(-c2ccc(Cl)c(Cl)c2)c1", "outcome": "inactive"}
{"compound": "CC(=O)N1CCN(c2ccc(NC(=O)c3oc(-c4ccccc4)nc3C(F)(F)F)cn2)CC1", "outcome": "inactive"}
{"compound": "Cc1cc(F)ccc1[C@H]1C[C@H](N2CCOCC2)CCN1C(=O)N(C)[C@@H](C)c1cc(C(F)(F)F)cc(C(F)(F)F)c1", "outcome": "inactive"}
{"compound": "CCNC(=O)Nc1cccc(-c2ccc(-c3nc4c(C)cccc4[nH]3)s2)c1", "outcome": "inactive"}
{"compound": "CC1(C)C[C@@H]2C[C@@](C)(CN2C(=O)c2cc(C(C)(C)C)nn2Cc2ccccc2)C1", "outcome": "inactive"}
{"compound": "Brc1ccsc1-c1nc(NCCC(c2ccccc2)c2ccccc2)no1", "outcome": "inactive"}
{"compound": "Cc1[nH]c(C)c(-c2ccc(OCCn3cnc(Cl)c3Cl)cc2)c(=O)c1Br", "outcome": "inactive"}
{"compound": "COc1ccc2nc(C)cc(NN=Cc3ccc(Cl)cc3)c2c1", "outcome": "inactive"}
{"compound": "CN1CCC(NCc2ccc(-c3cccc(S(=O)(=O)NCCc4ccccn4)c3)cc2)CC1", "outcome": "inactive"}
{"compound": "Cc1cccc(Cl)c1S(=O)(=O)Nc1cccc(CCN2CCC(N3CCCCC3)CC2)c1", "outcome": "inactive"}
{"compound": "C=CCc1cc(C)ccc1OCCCON1C(N)=NC(N)=NC1(C)C", "outcome": "inactive"}
{"compound": "O=C(/C=C/c1ccsc1)N1CCC(CCN2CCC(c3c[nH]c4ccccc34)CC2)CC1", "outcome": "inactive"}
{"compound": "NC(=NCc1ccc(Cl)c(Cl)c1)NC(=NCCCCCCN=C(NC(N)=NCc1ccc(Cl)c(Cl)c1)N1CCCCC1)N1CCCCC1", "outcome": "inactive"}
{"compound": "O=C(/C=C/c1ccc(Cl)cc1)NCCCCCN1CCCC(C(=O)Nc2ccc(Cl)c(Cl)c2)C1", "note": "(centres undefined)", "outcome": "inactive"}
{"compound": "COc1cc(Nc2ccnc3cc(-c4ccncc4)ccc23)cc(OC)c1OC", "outcome": "inactive"}
{"compound": "CCOc1cc(C(=O)NC2CCN(Cc3ccccc3)CC2)ccc1-c1nc2cc(Cl)c(Cl)cc2[nH]1", "outcome": "inactive"}
{"compound": "Cc1[nH]c(C)c(-c2ccc(Oc3cccc(Cl)c3)cc2)c(=O)c1Br", "outcome": "inactive"}
{"compound": "COc1cccc(Nc2c(C(N)=O)cnc3ccc(-c4ccc(S(C)=O)cc4)cc23)c1", "note": "(centres undefined)", "outcome": "inactive"}
{"compound": "COc1ccc(CN2CCCN(Cc3ccc(C(=O)Nc4ccc(Cl)cc4)cc3)CC2)cc1", "outcome": "inactive"}
{"compound": "Nc1nc(N)c2c(ccc3c2ccn3CCCCO)n1", "outcome": "inactive"}
{"compound": "CCNC(=O)N[C@@H]1CN[C@@H](C#Cc2cc3c(Nc4ccc(OCc5cccc(F)c5)c(Cl)c4)ncnc3s2)C1", "outcome": "inactive"}
{"compound": "CS(=O)(=O)CCNCc1cc(-c2cc3ncnc(Nc4ccc(OCc5cccc(F)c5)c(Cl)c4)c3s2)cs1", "outcome": "inactive"}
{"compound": "COc1ccccc1CCN1CCC(CN(C)Cc2ccc(O)c(Cl)c2)CC1", "outcome": "inactive"}
{"compound": "O=c1cc(NCCCNCc2cccc(SC(F)(F)F)c2)[nH]c2ccccc12", "outcome": "inactive"}
{"compound": "CCCCCCN=C(N)c1ccc(OCCCCCOc2ccc(C(N)=NCCCCCC)cc2)cc1", "outcome": "inactive"}
{"compound": "COc1ccc(NC(=O)c2ccc(-c3ccc(-c4cccnc4)cc3)c(C)c2)cc1OCCN(C)C", "outcome": "inactive"}
{"compound": "COc1ccc2nccc(NC(=O)N3CCC(NCc4cc5ccccc5[nH]4)CC3)c2n1", "outcome": "inactive"}
